{"source": "PubChem BioAssay (EPA / NIEHS)", "note": "Activity calls are given as the source filed them. Rule for the calls: active = hit-call score of the fitted dose curve at least 0.9, where 1 is the maximum; inactive = score below 0.9.", "data": [{"tested_on": "not listed separately", "assay": "ATG_M_06_CIS: Attagene CIS-FACTORIAL HepG2 Assay for M06 Transcription Factor (Internal Marker) (AID 2282950)", "conditions": "HepG2 Attagene CIS-FACTORIAL M06 internal marker reporter; actives raise or lower the signal", "procedure,_shortened": "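Read-out is fluorescence of labelled reporter cDNA fragments resolved by capillary electrophoresis after RT-PCR. Cells: HepG2 carrying transfected cis-promoter reporter units, treated 24 h. Gain or loss of signal fitted relative to DMSO.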", "values": [{"smiles": "O=C1C(Cl)=C(Cl)C(=O)C(Cl)=C1Cl", "outcome": "inactive"}, {"smiles": "N#CCCCCC#N", "outcome": "inactive"}, {"smiles": "CC1CCC(=O)O1", "note": "(stereo unspecified)", "outcome": "inactive"}, {"smiles": "COc1cc(OC)c(OC)cc1C=O", "outcome": "inactive"}, {"smiles": "CC(C)c1ccc(O)cc1", "outcome": "inactive"}, {"smiles": "C[N+](C)(C)CC(=O)[O-]", "outcome": "inactive"}, {"smiles": "CC(C)(c1cc(Cl)c(O)c(Cl)c1)c1cc(Cl)c(O)c(Cl)c1", "outcome": "inactive"}, {"smiles": "O=C(NCNC(=O)NC1C(=O)NC(=O)N1CO)NC1C(=O)NC(=O)N1CO", "note": "(stereo unspecified)", "outcome": "inactive"}, {"smiles": "[N-]=[N+]=CC(=O)OC[C@H](N)C(=O)O", "outcome": "inactive"}, {"smiles": "COCC(=O)N(c1c(C)cccc1C)N1CCOC1=O", "outcome": "inactive"}, {"smiles": "CC(C)CCCCCCCOP(=O)(Oc1ccccc1)Oc1ccccc1", "outcome": "inactive"}, {"smiles": "CCC1CCC(=O)O1", "note": "(stereo unspecified)", "outcome": "inactive"}, {"smiles": "C=COCCCl", "outcome": "inactive"}, {"smiles": "C=CCN(CC=C)C(=O)C(Cl)Cl", "outcome": "inactive"}, {"smiles": "CC[N+](=O)[O-]", "outcome": "inactive"}, {"smiles": "CC(Cc1ccc(C(C)(C)C)cc1)CN1C[C@@H](C)O[C@@H](C)C1", "note": "(stereo partly specified)", "outcome": "inactive"}, {"smiles": "[Cl-].[Cl-].[Cl-].[Yb+3]", "outcome": "inactive"}, {"smiles": "CCOC(=O)N(C)N=O", "outcome": "inactive"}, {"smiles": "O=CNC(N1CCN(C(NC=O)C(Cl)(Cl)Cl)CC1)C(Cl)(Cl)Cl", "note": "(stereo unspecified)", "outcome": "inactive"}, {"smiles": "CCC[N+](=O)[O-]", "outcome": "inactive"}, {"smiles": "CC(C)(O)C#N", "outcome": "inactive"}, {"smiles": "CC(C)C#N", "outcome": "inactive"}, {"smiles": "S=c1[nH]c2ccccc2[nH]1", "outcome": "inactive"}, {"smiles": "CCCCCc1cc(O)cc(O)c1", "outcome": "inactive"}, {"smiles": "c1ccc(Nc2ccc3ccccc3c2)cc1", "outcome": "inactive"}, {"smiles": "CSc1nc(N=[N+]=[N-])nc(NC(C)C)n1", "outcome": "inactive"}, {"smiles": "CC=Cc1ccc2c(c1)OCO2", "outcome": "inactive"}, {"smiles": "Cc1ccc(OP(=O)(Oc2ccc(C)cc2)Oc2ccc(C)cc2)cc1", "note": "(tested in a mixture with another compound)", "outcome": "inactive"}, {"smiles": "ClC1=C(Cl)[C@]2(Cl)[C@@H]3[C@@H](Cl)[C@H](Cl)C[C@@H]3[C@@]1(Cl)C2(Cl)Cl", "outcome": "inactive"}, {"smiles": "O=S(=O)(c1ccccc1)c1ccccc1", "outcome": "inactive"}, {"smiles": "CCC(C)c1cc(C(C)(C)C)cc(-n2nc3ccccc3n2)c1O", "note": "(stereo unspecified)", "outcome": "inactive"}, {"smiles": "CC1(C)C(=O)NC(=O)NC1=O", "outcome": "inactive"}, {"smiles": "CC(=O)/C=C/c1ccccc1", "outcome": "inactive"}, {"smiles": "c1ccc(P(c2ccccc2)c2ccccc2)cc1", "outcome": "inactive"}, {"smiles": "CCOC(=O)COc1ccc(Cl)cc1Cl", "outcome": "inactive"}, {"smiles": "CCN(CC)C(=S)S", "outcome": "inactive"}, {"smiles": "N#Cc1cccc(C#N)c1", "outcome": "inactive"}, {"smiles": "O=C1Nc2ccc(Cl)cc2C(c2ccccc2)=NC1O", "note": "(stereo unspecified)", "outcome": "inactive"}, {"smiles": "N#CC(c1ccccc1)c1ccccc1", "outcome": "inactive"}, {"smiles": "C[N+](C)=CCl", "outcome": "inactive"}]}, {"molecular_target": "Hypoxia-inducible factor 1-alpha (Homo sapiens) (UniProt Q16665)", "sequence (Q16665 whole entry, looked up)": "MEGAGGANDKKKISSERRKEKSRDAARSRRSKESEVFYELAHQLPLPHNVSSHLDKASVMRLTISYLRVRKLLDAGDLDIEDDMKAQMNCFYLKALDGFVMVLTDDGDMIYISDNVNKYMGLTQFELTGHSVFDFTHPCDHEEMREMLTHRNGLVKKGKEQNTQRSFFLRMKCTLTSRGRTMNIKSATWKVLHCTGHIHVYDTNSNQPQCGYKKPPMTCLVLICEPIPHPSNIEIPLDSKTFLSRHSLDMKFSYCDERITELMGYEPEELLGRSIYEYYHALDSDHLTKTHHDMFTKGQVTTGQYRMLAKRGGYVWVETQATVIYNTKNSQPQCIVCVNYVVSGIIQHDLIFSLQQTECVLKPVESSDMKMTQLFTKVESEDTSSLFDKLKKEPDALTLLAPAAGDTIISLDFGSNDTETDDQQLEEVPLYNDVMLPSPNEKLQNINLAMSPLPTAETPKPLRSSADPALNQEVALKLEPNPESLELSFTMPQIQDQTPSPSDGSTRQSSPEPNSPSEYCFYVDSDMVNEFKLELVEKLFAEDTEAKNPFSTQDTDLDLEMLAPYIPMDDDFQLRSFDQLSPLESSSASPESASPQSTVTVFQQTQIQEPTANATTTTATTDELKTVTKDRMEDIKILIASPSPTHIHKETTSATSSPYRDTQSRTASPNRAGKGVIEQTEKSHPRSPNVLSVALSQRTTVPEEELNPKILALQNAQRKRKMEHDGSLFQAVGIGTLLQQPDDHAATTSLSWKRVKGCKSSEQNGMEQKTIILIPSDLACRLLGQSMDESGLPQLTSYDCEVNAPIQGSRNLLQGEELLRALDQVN", "assay": "ATG_HIF1a_CIS: Attagene CIS-FACTORIAL HepG2 Assay for human Hypoxia Inducible Factor 1 (HIF1A) (AID 2282951)", "conditions": "HepG2 Attagene cis-factorial HIF1a reporter transcription; actives raise or lower the signal", "procedure,_shortened": "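Endogenous-TF cis reporter readout, human HepG2 cells, 24 h incubation; mRNA detected via RT-PCR and capillary electrophoresis fluorescence; DMSO-normalised bidirectional fitting.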", "values": [{"smiles": "O=C1C(Cl)=C(Cl)C(=O)C(Cl)=C1Cl", "AC50": "100 µM (active)"}, {"smiles": "N#CCCCCC#N", "outcome": "inactive"}, {"smiles": "CC1CCC(=O)O1", "note": "(stereo unspecified)", "outcome": "inactive"}, {"smiles": "COc1cc(OC)c(OC)cc1C=O", "outcome": "inactive"}, {"smiles": "CC(C)c1ccc(O)cc1", "outcome": "inactive"}, {"smiles": "CC(C)(c1cc(Cl)c(O)c(Cl)c1)c1cc(Cl)c(O)c(Cl)c1", "outcome": "inactive"}, {"smiles": "COCC(=O)N(c1c(C)cccc1C)N1CCOC1=O", "outcome": "inactive"}, {"smiles": "CC(C)CCCCCCCOP(=O)(Oc1ccccc1)Oc1ccccc1", "outcome": "inactive"}, {"smiles": "CCC1CCC(=O)O1", "note": "(stereo unspecified)", "outcome": "inactive"}, {"smiles": "C=COCCCl", "AC50": "48.5 µM (active)"}, {"smiles": "C=CCN(CC=C)C(=O)C(Cl)Cl", "outcome": "inactive"}, {"smiles": "CC[N+](=O)[O-]", "outcome": "inactive"}, {"smiles": "CC(Cc1ccc(C(C)(C)C)cc1)CN1C[C@@H](C)O[C@@H](C)C1", "note": "(stereo partly specified)", "outcome": "inactive"}, {"smiles": "[Cl-].[Cl-].[Cl-].[Yb+3]", "outcome": "inactive"}, {"smiles": "CCOC(=O)N(C)N=O", "outcome": "inactive"}, {"smiles": "O=CNC(N1CCN(C(NC=O)C(Cl)(Cl)Cl)CC1)C(Cl)(Cl)Cl", "note": "(stereo unspecified)", "outcome": "inactive"}, {"smiles": "CCC[N+](=O)[O-]", "outcome": "inactive"}, {"smiles": "CC(C)(O)C#N", "outcome": "inactive"}, {"smiles": "CC(C)C#N", "outcome": "inactive"}, {"smiles": "S=c1[nH]c2ccccc2[nH]1", "outcome": "inactive"}, {"smiles": "CCCCCc1cc(O)cc(O)c1", "AC50": "100 µM (active)"}, {"smiles": "c1ccc(Nc2ccc3ccccc3c2)cc1", "outcome": "inactive"}, {"smiles": "CSc1nc(N=[N+]=[N-])nc(NC(C)C)n1", "outcome": "inactive"}, {"smiles": "CC=Cc1ccc2c(c1)OCO2", "outcome": "inactive"}, {"smiles": "Cc1ccc(OP(=O)(Oc2ccc(C)cc2)Oc2ccc(C)cc2)cc1", "note": "(tested in a mixture with another compound)", "outcome": "inactive"}, {"smiles": "ClC1=C(Cl)[C@]2(Cl)[C@@H]3[C@@H](Cl)[C@H](Cl)C[C@@H]3[C@@]1(Cl)C2(Cl)Cl", "AC50": "36.6 µM (active)"}, {"smiles": "O=S(=O)(c1ccccc1)c1ccccc1", "outcome": "inactive"}, {"smiles": "CCC(C)c1cc(C(C)(C)C)cc(-n2nc3ccccc3n2)c1O", "note": "(stereo unspecified)", "outcome": "inactive"}, {"smiles": "CC1(C)C(=O)NC(=O)NC1=O", "outcome": "inactive"}, {"smiles": "CC(=O)/C=C/c1ccccc1", "outcome": "inactive"}, {"smiles": "c1ccc(P(c2ccccc2)c2ccccc2)cc1", "outcome": "inactive"}, {"smiles": "CCOC(=O)COc1ccc(Cl)cc1Cl", "outcome": "inactive"}, {"smiles": "CCN(CC)C(=S)S", "outcome": "inactive"}, {"smiles": "N#Cc1cccc(C#N)c1", "outcome": "inactive"}, {"smiles": "O=C1Nc2ccc(Cl)cc2C(c2ccccc2)=NC1O", "note": "(stereo unspecified)", "outcome": "inactive"}, {"smiles": "N#CC(c1ccccc1)c1ccccc1", "outcome": "inactive"}, {"smiles": "C[N+](C)=CCl", "outcome": "inactive"}]}, {"molecular_target": "Hepatocyte nuclear factor 6 (Homo sapiens) (UniProt Q9UBC0)", "sequence (Q9UBC0 whole entry, looked up)": "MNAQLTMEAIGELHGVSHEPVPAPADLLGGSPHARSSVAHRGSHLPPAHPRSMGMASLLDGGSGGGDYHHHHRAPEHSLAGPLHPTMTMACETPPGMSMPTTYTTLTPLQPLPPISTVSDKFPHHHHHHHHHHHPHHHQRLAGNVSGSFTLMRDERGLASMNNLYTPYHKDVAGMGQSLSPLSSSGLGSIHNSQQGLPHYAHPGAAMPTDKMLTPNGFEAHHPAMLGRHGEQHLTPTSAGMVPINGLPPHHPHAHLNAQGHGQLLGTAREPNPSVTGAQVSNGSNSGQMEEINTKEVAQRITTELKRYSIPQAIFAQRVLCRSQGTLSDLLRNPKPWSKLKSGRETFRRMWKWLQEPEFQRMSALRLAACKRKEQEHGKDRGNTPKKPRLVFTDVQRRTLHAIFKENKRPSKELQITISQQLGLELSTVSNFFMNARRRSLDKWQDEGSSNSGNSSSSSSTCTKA", "assay": "ATG_HNF6_CIS: Attagene CIS-FACTORIAL HepG2 Assay for human Hepatocyte Nuclear Factor 6 (HNF6) (AID 2282952)", "conditions": "HepG2 Attagene cis-factorial HNF6 reporter transcription; actives raise or lower the signal", "procedure,_shortened": "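Multiplexed mRNA reporter assay in transfected HepG2; 24 h dosing; RT-PCR plus capillary electrophoresis fluorescence; DMSO-referenced bidirectional curve fitting.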", "values": [{"smiles": "O=C1C(Cl)=C(Cl)C(=O)C(Cl)=C1Cl", "outcome": "inactive"}, {"smiles": "N#CCCCCC#N", "outcome": "inactive"}, {"smiles": "CC1CCC(=O)O1", "note": "(stereo unspecified)", "outcome": "inactive"}, {"smiles": "COc1cc(OC)c(OC)cc1C=O", "outcome": "inactive"}, {"smiles": "CC(C)c1ccc(O)cc1", "outcome": "inactive"}, {"smiles": "C[N+](C)(C)CC(=O)[O-]", "outcome": "inactive"}, {"smiles": "CC(C)(c1cc(Cl)c(O)c(Cl)c1)c1cc(Cl)c(O)c(Cl)c1", "outcome": "inactive"}, {"smiles": "O=C(NCNC(=O)NC1C(=O)NC(=O)N1CO)NC1C(=O)NC(=O)N1CO", "note": "(stereo unspecified)", "outcome": "inactive"}, {"smiles": "[N-]=[N+]=CC(=O)OC[C@H](N)C(=O)O", "outcome": "inactive"}, {"smiles": "COCC(=O)N(c1c(C)cccc1C)N1CCOC1=O", "outcome": "inactive"}, {"smiles": "CC(C)CCCCCCCOP(=O)(Oc1ccccc1)Oc1ccccc1", "outcome": "inactive"}, {"smiles": "CCC1CCC(=O)O1", "note": "(stereo unspecified)", "outcome": "inactive"}, {"smiles": "C=COCCCl", "outcome": "inactive"}, {"smiles": "C=CCN(CC=C)C(=O)C(Cl)Cl", "outcome": "inactive"}, {"smiles": "CC[N+](=O)[O-]", "outcome": "inactive"}, {"smiles": "CC(Cc1ccc(C(C)(C)C)cc1)CN1C[C@@H](C)O[C@@H](C)C1", "note": "(stereo partly specified)", "outcome": "inactive"}, {"smiles": "[Cl-].[Cl-].[Cl-].[Yb+3]", "outcome": "inactive"}, {"smiles": "CCOC(=O)N(C)N=O", "outcome": "inactive"}, {"smiles": "O=CNC(N1CCN(C(NC=O)C(Cl)(Cl)Cl)CC1)C(Cl)(Cl)Cl", "note": "(stereo unspecified)", "outcome": "inactive"}, {"smiles": "CCC[N+](=O)[O-]", "outcome": "inactive"}, {"smiles": "CC(C)(O)C#N", "outcome": "inactive"}, {"smiles": "CC(C)C#N", "outcome": "inactive"}, {"smiles": "S=c1[nH]c2ccccc2[nH]1", "outcome": "inactive"}, {"smiles": "CCCCCc1cc(O)cc(O)c1", "outcome": "inactive"}, {"smiles": "c1ccc(Nc2ccc3ccccc3c2)cc1", "outcome": "inactive"}, {"smiles": "CSc1nc(N=[N+]=[N-])nc(NC(C)C)n1", "outcome": "inactive"}, {"smiles": "CC=Cc1ccc2c(c1)OCO2", "outcome": "inactive"}, {"smiles": "Cc1ccc(OP(=O)(Oc2ccc(C)cc2)Oc2ccc(C)cc2)cc1", "note": "(tested in a mixture with another compound)", "outcome": "inactive"}, {"smiles": "ClC1=C(Cl)[C@]2(Cl)[C@@H]3[C@@H](Cl)[C@H](Cl)C[C@@H]3[C@@]1(Cl)C2(Cl)Cl", "outcome": "inactive"}, {"smiles": "O=S(=O)(c1ccccc1)c1ccccc1", "outcome": "inactive"}, {"smiles": "CCC(C)c1cc(C(C)(C)C)cc(-n2nc3ccccc3n2)c1O", "note": "(stereo unspecified)", "outcome": "inactive"}, {"smiles": "CC1(C)C(=O)NC(=O)NC1=O", "outcome": "inactive"}, {"smiles": "CC(=O)/C=C/c1ccccc1", "AC50": "70.9 µM (active)"}, {"smiles": "c1ccc(P(c2ccccc2)c2ccccc2)cc1", "outcome": "inactive"}, {"smiles": "CCOC(=O)COc1ccc(Cl)cc1Cl", "outcome": "inactive"}, {"smiles": "CCN(CC)C(=S)S", "outcome": "inactive"}, {"smiles": "N#Cc1cccc(C#N)c1", "outcome": "inactive"}, {"smiles": "N#CC(c1ccccc1)c1ccccc1", "outcome": "inactive"}, {"smiles": "C[N+](C)=CCl", "outcome": "inactive"}]}]}
